Screens from PubChem.
ANO1 activ – TMEM16A chloride channel activators or potentiators, primary screen, cell-based, HTS. hit rate 0.3% among 340,000. AID 623877, 2012. HEK293 TMEM16A/YFP-H148Q/I152L, iodide quench fluorescence; active compounds read low. B-score at 10 µM;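 active = fluorescence-ratio B-score plate-corrected deviation score at least 3 library SD below zero, with starting fluorescence score within 5 deviations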;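 note: channel opened by trigger with iodide after compound preincubation; score built on the fluorescence ratio of max minus min over baseline; more negative score means more quench and so TMEM16A activation or potentiation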
KCNK9 inh – KCNK9 potassium channel inhibitors, primary screen, HEK293 cells, thallium flux. FluxOR thallium flux fluorescence; active compounds read low. hit rate 1.2% among 310,000. B-score at 10 µM. Potassium channel subfamily K member 9 (Homo sapiens), Q9NPC2;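 active = ratio B-score over 3 SD below the library mean, with starting fluorescence within 5 SD of its mean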;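 note: negative B-score means less thallium flux so channel inhibition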
Kir21 inh – inhibitors of mouse Kir2.1 inward-rectifier potassium channel; B-score at 10 µM; Inward rectifier potassium channel 2 (Mus musculus), P35561; HEK293-Kir2.1, FluxOR thallium flux fluorescence; active compounds read low; hit rate 0.85% among 310,000; AID 1672, 2009;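 active = fluorescence ratio B-score at or below minus 3 SD of library scores, with starting-brightness B-score within 2 SD, cut at about -4.2 in these data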;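 note: channel flux triggered by added potassium and thallium sulfate stimulus; B-score of peak minus minimum fluorescence over baseline after thallium stimulus; more negative B-score means stronger Kir2.1 block with less thallium influx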
Target sequence (P35561 whole entry, looked up): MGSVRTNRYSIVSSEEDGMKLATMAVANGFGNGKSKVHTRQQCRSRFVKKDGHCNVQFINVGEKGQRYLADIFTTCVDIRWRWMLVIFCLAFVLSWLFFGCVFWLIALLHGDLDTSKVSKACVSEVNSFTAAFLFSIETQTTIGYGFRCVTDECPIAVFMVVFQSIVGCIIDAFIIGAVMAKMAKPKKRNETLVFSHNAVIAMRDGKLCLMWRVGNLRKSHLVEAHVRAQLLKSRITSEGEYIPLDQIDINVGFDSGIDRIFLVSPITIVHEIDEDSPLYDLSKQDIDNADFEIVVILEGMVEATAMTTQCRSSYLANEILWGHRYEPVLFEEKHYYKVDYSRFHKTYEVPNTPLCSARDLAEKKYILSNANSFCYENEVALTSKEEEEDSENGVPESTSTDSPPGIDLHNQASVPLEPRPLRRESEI
ANO1 block – TMEM16A chloride channel inhibitors, primary screen, cell-based, HTS. HEK293 TMEM16A/YFP iodide influx fluorescence, ionomycin. normalized B-score (activity score, 25-100; higher = stronger inhibition) at 10 µM. hit rate 1.2% among 310,000;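 active = ratio plate-corrected score three or more library SD toward inhibition, starting fluorescence score within five deviations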;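 note: score derived from kinetic fluorescence span divided by baseline fluorescence per well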
KCNK3 inh – human KCNK3 channel inhibitors, primary screen, CHO cells, FluxOR thallium flux, B-score; FluxOR fluorescence; active compounds read low; B-score at 10 µM; hit rate 0.84% among 340,000; Potassium channel subfamily K member 3 (Homo sapiens), O14649;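 active = B-score under library mean minus 4 SD, starting fluorescence ratio at most library mean plus 5 SD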;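 note: more negative B-score means stronger inhibition of thallium flux through KCNK3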
KCNK3 inh conf – retest of human KCNK3 channel inhibitors, confirmation, CHO cells, FluxOR thallium flux, triplicate; shares compounds with KCNK3 inh; hit rate 99% among 2,400; FluxOR fluorescence; 0% buffer, 100% carvedilol maximal block; ratio percent of control, % at 10 µM;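 active = ratio percent of control, averaged over triplicates, above buffer control mean plus 5 SD, cut at about 64% in these data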;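 note: ratio is the fluorescence rise from min to max over baseline after thallium stimulus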
KCNK3 uninduced – thallium flux inhibition in non-induced cells, primary screen, counter-screen for KCNK3 inhibitor project, cell-based, non-induced KCNK3 line, FluxOR thallium, triplicate; shares compounds with KCNK3 inh; non-induced KCNK3 parental cells; active compounds read low; thallium flux ratio (lower = more inhibition) at 10 µM; hit rate 40% among 2,400;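 active = thallium flux ratio, averaged over three wells, more than 5 SD below the buffer control mean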;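 note: host cells are CHO cells without KCNK3 induction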
Of the large screens only hits and unclear results are named; the others gave an inactive call (follow-up assays come after a bar, where shown). In the library only some 3.5% were active in any assay of this set; here they are far more common.

CN(CC(=O)NCc1ccc(F)cc1)CC(=O)Nc1ccc(Cl)c(C(F)(F)F)c1	ANO1 block 100, KCNK3 inh -11 | KCNK3 inh conf 113 | KCNK3 uninduced inactive
Cn1nnnc1SCC(=O)N1CCN(c2cccc(Cl)c2)CC1	none
COC(=O)C1=C(C)NC(=S)NC1c1ccc(-c2cc(Cl)ccc2Cl)o1 (stereo not drawn)	KCNK3 inh -8.9 | KCNK3 inh conf 107 | KCNK3 uninduced inactive
CC(=O)N1CCN(c2ccccc2NC(=O)COc2cc(C)ccc2C(C)C)CC1	none
COc1ccc(CCN(Cc2cc3cc(C)cc(C)c3nc2Cl)C(=O)C2CC2)cc1	KCNK3 inh -11 | KCNK3 inh conf 98 | KCNK3 uninduced inactive
CCCCN=C1CC(C)(C)CC(=O)/C1=C(/O)CCC	KCNK3 inh -11 | KCNK3 inh conf 100 | KCNK3 uninduced inactive
COc1ccc(CN(C)C(C)C(=O)Nc2cccc3ccccc23)cc1 (stereo not drawn)	KCNK3 inh -9.7 | KCNK3 inh conf 121 | KCNK3 uninduced 0.16
Cc1cccc(NC(=O)CN2C(=O)S/C(=C\c3ccc(O)c([N+](=O)[O-])c3)C2=O)c1	none
COc1cccc(-c2cc(CC3(O)CCN(CCCc4ccccc4)CC3)on2)c1	none
CCc1ccc(/C(C)=N/NC(=O)CNC(=O)/C=C/c2ccco2)cc1	none
Cc1cccc(-c2cc(C(=O)Nc3cccnc3)c3ccccc3n2)c1	KCNK3 inh -8.9 | KCNK3 inh conf 125 | KCNK3 uninduced 0.1
CCOC(=O)c1c(NC(=O)C(C)OC(=O)c2ccc(NC(=O)CC#N)cc2)sc2c1CCCC2 (stereo not drawn)	KCNK3 inh -9.1 | KCNK3 inh conf 87 | KCNK3 uninduced 0.14
Cc1ccc(N=Cc2nc(-c3ccc(C)cc3)oc2O)cc1	none (no result: ANO1 block)
CCOC(=O)c1c(NC(=O)C2CCCO2)sc(C)c1C (stereo not drawn)	KCNK3 inh -11 | KCNK3 inh conf 109 | KCNK3 uninduced inactive
Cc1ccc(-c2cc(C(=O)Nc3cccnc3)c3ccccc3n2)s1	KCNK3 inh -12 | KCNK3 inh conf 100 | KCNK3 uninduced 0.13
Cc1ccc(Nc2nc(N)c3ccccc3n2)cc1C	none
Cn1cnc([N+](=O)[O-])c1Sc1ccc(Br)cc1	none
CC(C)(C)C(=O)NC1CCN(S(=O)(=O)c2ccc(C(F)(F)F)cc2)CC1	none
CN1CCN(C(=O)C23CC4CC(C2)CC(c2ccccc2)(C4)C3)CC1	none
CC1=Nc2cc(C(=O)N3CCCC3)ccc2Sc2ccc(C)cc21	none
O=C(NC1CCN(Cc2ccccc2)CC1)c1ccccc1OCc1ccccc1Cl	KCNK9 inh -7.8, Kir21 inh -6.7, KCNK3 inh -11 | KCNK3 inh conf 99 | KCNK3 uninduced inactive
O=C(CC(c1ccccc1)c1ccccc1)Nc1ccc(Cl)cn1	KCNK3 inh -8.9 | KCNK3 inh conf 109 | KCNK3 uninduced inactive
CC1CCN(C(CNS(=O)(=O)c2ccccc2)c2ccccc2)CC1 (stereo not drawn)	KCNK3 inh -13 (no result: KCNK9 inh, Kir21 inh, ANO1 block) | KCNK3 inh conf 61 | KCNK3 uninduced inactive
COc1ccc(OC)c(NC(=O)C2CCCN(S(=O)(=O)c3cccc4nsnc34)C2)c1 (stereo not drawn)	none
CC(C(=O)O)c1ccc(N2Cc3ccccc3C2=O)cc1 (stereo not drawn)	none
O=c1ccc(-c2ccc(S(=O)(=O)N3CCN(c4cccc(Cl)c4)CC3)o2)n[nH]1	none
C=CCn1c(C)csc1=Nc1ccc(C(=O)O)cc1	none
O=C(NC(=S)Nc1ccc2c(c1)C(=O)c1ccccc1C2=O)c1ccc(F)cc1	none (no result: ANO1 activ, KCNK3 inh)
COc1ccc(/C=N\NC(=O)CNC(=O)C2COc3ccccc3O2)cc1[N+](=O)[O-] (stereo not drawn)	none
COc1cccc(-c2cc(C(=O)N3CCCc4ccccc43)no2)c1	KCNK3 inh -12 | KCNK3 inh conf 115 | KCNK3 uninduced inactive
O=C(NC1CCN(Cc2ccccc2)CC1)c1ccccc1OCc1ccccc1	Kir21 inh -4.3, KCNK3 inh -10 | KCNK3 inh conf 99 | KCNK3 uninduced inactive
CC1=C(C(=O)OC(C)C)C(c2ccc(C)o2)C(C(=O)OC(C)C)=C(C)N1	KCNK3 inh -9.4 | KCNK3 inh conf 113 | KCNK3 uninduced 0.14
CCOC(=O)/C(C#N)=C/c1c(N2CCN(c3ccc(OC)cc3)CC2)nc2c(C)cccn2c1=O	KCNK3 inh -12 | KCNK3 inh conf 83 | KCNK3 uninduced 0.15
C/C(=N\NC(=O)c1nn(C)c(C)c1Br)c1ccc(NC(=O)c2ccc(C)s2)cc1	KCNK3 inh -8.8 | KCNK3 inh conf 101 | KCNK3 uninduced inactive
Cc1cc(C)cc(NC(=S)Nc2ccc(Cl)c(Cl)c2)c1	ANO1 activ -9.6, ANO1 block 100, KCNK3 inh -14 | KCNK3 inh conf 146 | KCNK3 uninduced 0.11
O=C(NCCSc1c[nH]c2ccccc12)c1ccc(Br)o1	KCNK9 inh -7.9, KCNK3 inh -11 | KCNK3 inh conf 98 | KCNK3 uninduced inactive
COc1cc(C2OC(=O)C3C(c4ccc(OC(C)=O)c(OC)c4)OC(=O)C23)ccc1OC(C)=O (stereo not drawn)	none
O=C(O)c1ccc(NC2=C(Cl)C(=O)c3ccccc3C2=O)cc1	KCNK9 inh -12, Kir21 inh -9.1, ANO1 block 100, KCNK3 inh -12 | KCNK3 inh conf 137 | KCNK3 uninduced 0.092
O=C(c1ccco1)N(Cc1ccc([N+](=O)[O-])cc1)c1ccc(Cl)cc1	none
O=C(NC1CCCCC1)C(=O)c1c(-c2ccccc2)[nH]c2ccccc12	none
CC(C)[C@H]1COCCS(=O)(=O)N1Cc1ccccc1-c1ccc(C(C)(C)C)cc1	none (no result: KCNK9 inh, Kir21 inh, ANO1 block)
C=CCn1c(Sc2ncc([N+](=O)[O-])s2)n[nH]c1=O	KCNK3 inh -9.3 | KCNK3 inh conf 144 | KCNK3 uninduced 0.083
Cc1ccccc1-n1cc(CNC(=O)CCc2nnc(CCc3ccccc3)o2)cn1	none
Cc1nn2c(-c3cccc(NC(=O)c4ccco4)c3)nnc2c2ccccc12	KCNK3 inh -14 | KCNK3 inh conf 106 | KCNK3 uninduced inactive
COc1ccc(/C=C2/SC(=S)N(NS(=O)(=O)c3ccccc3)C2=O)cc1	none
COc1cccc(-c2nc(NC3CCCC3)c3ccccc3n2)c1O	KCNK3 inh -13 | KCNK3 inh conf 133 | KCNK3 uninduced inactive
c1ccc(Cn2nnnc2C(c2cccs2)N2CCCCCC2)cc1 (stereo not drawn)	ANO1 block 100, KCNK3 inh -10 | KCNK3 inh conf 116 | KCNK3 uninduced 0.13
